RE007 growth inh – less growth of the S. pombe RE007 Vpr strain; S. pombe RE007 Vpr strain, BacTiter-Glo ATP luminescence, 24 h; 360,000 tested, 0.21% active; Potency, µM (titrated, usually from 92.2 µM), for the others: at the top dose activity change, negative = less growth, usual class: inhibitors; active means well fitted falling curve with a large enough effect; inconclusive means small, poorly fitted or top-dose-only effect; inactive means no such curve, though single readings can be large or run the other way; further: potency means the concentration at half of the fitted maximal effect; nearly all actives have a fitted effect of over 50% in size
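Fission yeast strain RE007, carrying one chromosomally integrated HIV-1 vpr copy, was seeded at OD 0.01 in PMG+AL medium with 23 nL pinned compound. After 24 h at 30 °C and 99% humidity, viability was read by BacTiter-Glo luminescence.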
FMDV inh – antivirals against foot and mouth disease virus; FMDV antiviral cell-based qHTS; Potency, µM (doses to about 57.9 µM), without a hit: at the highest dose activity change, negative = inhibition, most hits filed as inhibitors; 410,000 tested, 1.2% active; calls by dose curve; tested in HEK293T cells; further: read-out not given here; potency means the concentration at half of the fitted maximal effect; nearly all actives have a fitted effect of over 45% in size
TbPYK inhibitor – blocks Trypanosoma brucei pyruvate kinase | TbPYK enzyme, Kinase-Glo Plus ATP luminescence, 45 min | Potency, µM (highest dose often 76.8 µM), for the others: at the highest dose activity, negative = inhibition, usual class: inhibitors | 410,000 tested, 0.12% active | AID 624173; further: potency means the concentration at half of the fitted maximal effect; nearly all actives have a fitted effect of over 50% in size
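In this concentration-response screen, enzyme-free wells defined baseline while DMSO plates tracked drift. Each reaction combined TbPYK, substrate, compound and 130 uM ADP for 45 min at room temperature. Kinase-Glo Plus luminescence gave the signal.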
HCMV antiviral – inhibitors of human cytomegalovirus | activity change, negative = inhibition, % at 57.5 µM | AID 1259415 | 410,000 tested, 4.5% active | HFF cells, HCMV-luciferase reporter, 72 h; stronger effect = lower value; in the data active means activity change below about -60%; inconclusive means no clear call, values can overlap the other calls; inactive means above about -39%
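Inhibition of viral replication was scored as loss of reporter luminescence in HFFs infected with HCMV-luciferase (MOI 1 PFU/cell) for 72 h; compounds tested at 2 doses, normalized to buffer and Salinomycin controls.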
Giardia FBPA inh – inhibitors of Giardia lamblia fructose-1,6-bisphosphate aldolase; AID 2451; A8B2U2; Potency, µM (doses to about 59.6 µM), for the others: at the top dose activity, negative = inhibition, actives largely listed as inhibitors; 290,000 tested, 0.71% active; purified Giardia FBPA; further: potency means the concentration at half of the fitted maximal effect; nearly all actives have a fitted effect of over 55% in size
Target sequence (A8B2U2 whole entry, looked up): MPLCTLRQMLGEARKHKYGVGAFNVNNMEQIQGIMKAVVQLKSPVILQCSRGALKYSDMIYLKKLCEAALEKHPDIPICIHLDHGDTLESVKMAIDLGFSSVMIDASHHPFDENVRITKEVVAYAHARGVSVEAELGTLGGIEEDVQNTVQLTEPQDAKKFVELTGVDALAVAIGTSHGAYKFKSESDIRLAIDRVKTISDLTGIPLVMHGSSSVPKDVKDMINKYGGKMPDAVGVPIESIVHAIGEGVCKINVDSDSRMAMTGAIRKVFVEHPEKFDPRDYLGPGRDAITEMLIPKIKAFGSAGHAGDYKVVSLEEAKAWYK
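40 nM FBPA preincubated 10 min at RT with compound (up to 57.5 uM final), then substrate plus GAPDH/TPI/NAD/arsenate coupling and diaphorase/resazurin added. Fluorescence read after 20 min at RT, 525/598 nm.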
Sm TGR inh – S. mansoni TGR enzyme inhibition. 360,000 tested, 3% active. Q962Y6. purified TGR, DTNB reduction, TNB absorbance 405 nm. Potency, µM (titrated, usually from 114 µM), without a hit: at the top dose activity change, negative = inhibition, actives largely listed as inhibitors. AID 485364; further: potency means the concentration at half of the fitted maximal effect; nearly all actives have a fitted effect of over 60% in size
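TGR 20 nM + NADPH 100 uM (dispensed conc.), cpd preinc 15 min RT; start with NADPH (500 uM addition) then DTNB (15 mM addition). Kinetic TNB absorbance, 405 nm filter. Four-parameter Hill fit across titration.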
* hit, by the source's call; ? = inconclusive; / = not tested or not shown; [ ] = another dose, or the depositor's remark. Shown are actives, neighbours in structure and some others; about 7.7% of the full set was active somewhere. Unless noted, the call rests on the fitted dose curve; in most records, active means well fitted curve in the direction sought with a large enough effect; inconclusive means small, poorly fitted or top-dose-only effect, or another doubt; inactive means no such curve, though single readings can be large; an effect the other way counts as inactive or inconclusive. On the % scale 0 is the no-effect control and ±100 the full control effect.

SMILES | RE007 growth inh | FMDV inh | TbPYK inhibitor | HCMV antiviral | Giardia FBPA inh | Sm TGR inh
O=C(NC(=S)Nc1ccc(S(=O)(=O)NC2CCCCC2)cc1)c1cccs1 | 0% | 5% | -3% | -37 | -4% | 50µM*
O=C1C(=Cc2cccs2)Oc2ccccc21 | -19% | 45% | 10% | -69* | / | /
Clc1ccccc1Nc1nnc(-c2ccncc2)s1 | 32µM* | ? | ? | ? | 0% | 1%
CC(=O)O[C@H]1C=C[C@@H](NC(=O)OC(C)(C)C)C1 | / | / | / | 8 | / | /
CCOC(=O)C(C)Sc1nc(-c2ccco2)cc(C(F)(F)F)c1C#N (stereo not given) | -8% | ? | -2% | -7 | -2% | 22µM*
COc1ccc(NC(=O)/C=C/c2ccccc2)cn1 | -16% | 44% | 22% | 10 | -26% | 4%
CN(C)S(=O)(=O)c1ccc2c(c1)N(CC(=O)N1CCN(c3ccc(F)cc3)CC1)CCS2 | / | -28% | 6% | 13 | / | 0%
C[C@H](CO)N1C[C@H](C)[C@@H](CN(C)S(=O)(=O)c2ccccc2)Oc2ccc(NC(=O)Nc3ccccc3)cc2C1=O | 1% | -14% | -5% | -73* | / | /
COC(=O)c1sccc1NC(=O)Nc1cccc(OC)c1 | 32µM* | 29% | -22% | -25 | / | -21%
Cn1c(N)c(C(=O)CSc2nn(-c3ccc(F)cc3)c(=S)s2)c(=O)n(C)c1=O | 0% | 16µM* | -1% | ? | / | -6%
O=C(NCc1cccs1)C1CCN(c2ccc(S(=O)(=O)N3CCOCC3)cc2Cl)CC1 | -4% | -12% | 8% | -86* | 4% | 0%
COC(=O)[C@@H]1CCCN1C(=O)c1cc(NC(=O)c2ccccc2)cc2ncn(C3CCCC3)c12 | / | -4% | / | / | / | /
CS(=O)(=O)N1CCN(c2ccc(NC(=O)c3ccc([N+](=O)[O-])o3)cc2)CC1 | -23% | 45% | 1% | -101* | 0% | -27%
Cc1ccc(NS(=O)(=O)c2ccc3c(c2)C(=O)c2ccccc2C3=O)c(C)c1 | -3% | -24% | -1% | -18 | -29% | -11%
CC(C)C[C@@H](COc1ccccc1)N1CCN(Cc2ccccc2)CCC1=O | 16% | -14% | -5% | -102* | 0% | -24%
COCCCNC(=O)CCCn1c(=O)c2cccn2c2ccccc21 | / | -10% | 0% | -23 | / | -4%
COc1ccc2cc3cc(C(=O)NCCc4ccc(OC)c(OC)c4)oc3nc2c1 | 7% | 8.9µM* | 0% | -30 | -7% | 5%
CSc1nc(N(C)NC(=O)c2ccc(Cl)cc2)c2ccccc2n1 | -3% | 0% | -13% | -65* | 0% | 4%
C=CCn1c(COc2cccc3cccnc23)nnc1SCC(=O)O | -15% | -7% | -10% | 20 | ? | -5%
COc1cc2[nH]c(=O)n(Cc3ccc(C(=O)N4CCN(c5ccc(Cl)cc5)CC4)cc3)c(=O)c2cc1OC | / | 25µM* | -2% | -9 | / | -2%
CC(=O)CC1c2ccccc2C=C(c2ccsc2)N1c1ccc(-c2cccs2)cc1 (stereo not given) | -7% | -12% | 2% | -78* | / | /
[C-]#[N+]c1cc(-c2ccncc2)c(C)[nH]c1=O | / | 1%[146 µM] | / | / | / | /
CCc1ccc(-c2nc(CN3CCCC(C(=O)NCCc4ccc(OC)c(OC)c4)C3)c(C)o2)cc1 (stereo not given) | -9% | 22µM* | -12% | -92* | -1% | -15%
O=C(c1ccco1)N(Cc1cccs1)c1ccc(F)cc1 | / | -19% | 5% | 9 | / | 13%
Cc1cccc(CN2CCc3nnc(C(C)NC(=O)C4CCOCC4)n3CC2)c1 (stereo not given) | / | -18% | / | / | / | /
SMILES | RE007 growth inh | FMDV inh | TbPYK inhibitor | HCMV antiviral | Giardia FBPA inh | Sm TGR inh
C#CCNC(=O)C1CCN(c2ccc(S(=O)(=O)N3CCOCC3)cc2Cl)CC1 | -6% | -30% | 4% | ? | 0% | ?
Cc1sc2c(c1C)C(O)=C(C(=O)Nc1ccccc1)S(=O)(=O)N2C | 10% | -32% | -9% | 48 | -3% | 3.5µM*
O=S(=O)(Cc1cnc(Cl)s1)c1ccccc1 | 2% | -1% | 1% | -15 | 8% | 0%
COc1ccc(NS(=O)(=O)c2ccc3ccccc3c2)c2ncccc12 | -7% | 27% | -2% | -92* | 12% | 7%
O=C(c1ccc(OC2CCN(CCc3ccccc3)CC2)cc1)N1CCCC1 | 1% | 16% | -1% | -63* | / | -3%
COc1ccc(C)cc1Nc1n[n+](-c2ccccc2)c(-c2c(Cl)cccc2Cl)s1 | 2% | 0% | -11% | -100* | ? | 2%
COCCn1c(N)c(C#N)c2nc3ccccc3nc21 | 2% | -7% | 4% | -29 | -24% | 8%
CN1C(=O)c2ccccc2Sc2ccc(NC(=O)N3CCN(c4ccccc4)CC3)cc21 | / | ? | -2% | -76* | / | -30%
O=c1cc(-c2ccncc2)oc2c1ccc1ccccc12 | 10% | -27% | -1% | -79* | 9% | 2%
CCOC(=O)c1cc2c(=O)n3ccccc3nc2n(Cc2ccco2)c1=NC(=O)c1c(F)cccc1Cl | / | 1% | -1% | 3 | / | 4µM*
N#Cc1cc(-c2ccccc2)nn1-c1ccccc1 | -20% | 26% | 14µM* | 21 | ? | 0.63µM*
O=C(CCOc1ccccc1)Nc1ccnn1C1CCN(Cc2ccc(O)cc2)CC1 | -4% | -10% | -2% | -16 | / | 40µM*
O=C(NCc1cccc(C(F)(F)F)c1)O[C@H]1CC[C@@]23CCCN2C(=O)CCC[C@H]3[C@H]1Cc1ccccc1 | / | / | / | -17 | / | /
COc1c(O)cc2c(=O)oc3c(OC)c(O)cc4c(=O)oc1c2c34 | / | -8% | / | / | -22% | /
O=C(CCl)c1ccc2c(c1)CCN2C(=O)C1CCCCC1 | 11µM* | 20µM* | -3% | 33 | -9% | 1.3µM*
CCn1cc(S(=O)(=O)c2ccc(OC)cc2)c(=O)c2cc(F)c(N3CCC(C)CC3)cc21 | / | -11% | -9% | 1 | / | 4%
COc1ccc(Nc2c3c(nc4ccc(NC(=O)/C=C/c5cccc(OC)c5OC)cc24)CCCC3)cc1OC | / | ? | -7% | -97* | / | 1%
COc1cccc(NC(=O)c2ccc3[nH]c(C)cc(=O)c3c2)c1 | / | 8% | 0% | 0 | / | 3%
CC(C)Cc1nc(Cl)c(C#N)c2c1CCCC2 | -9% | -32% | -7% | -75* | 5% | -7%

Assay outcomes (PubChem BioAssay)
